Compound activity deposited in PubChem by National Center for Advancing Translational Sciences (NCATS).
Sampled rows, rich in hits. Any-hit rate of the full collection: about 4.7%.
TRHR PAM: allosteric enhancers of human TRH receptor. TRHR cells, fluo-8 calcium fluorescence, EC20 TRH enhancement. AID 493056. enhancement, % at 2 µM. P34981. 360,000 compounds, 0.66% hits; in the data active means enhancement above about 30%; further: 0% is about no effect
Target sequence (P34981 whole entry, looked up): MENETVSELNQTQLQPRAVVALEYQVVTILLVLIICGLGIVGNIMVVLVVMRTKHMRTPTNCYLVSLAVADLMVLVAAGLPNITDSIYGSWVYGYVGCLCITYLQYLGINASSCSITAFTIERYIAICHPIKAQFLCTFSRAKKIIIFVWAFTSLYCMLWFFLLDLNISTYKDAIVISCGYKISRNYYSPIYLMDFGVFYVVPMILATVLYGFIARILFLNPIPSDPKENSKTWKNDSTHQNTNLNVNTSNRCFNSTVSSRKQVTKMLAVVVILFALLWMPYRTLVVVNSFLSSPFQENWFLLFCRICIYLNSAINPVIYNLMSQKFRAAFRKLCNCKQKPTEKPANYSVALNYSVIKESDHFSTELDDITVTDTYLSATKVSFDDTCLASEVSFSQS
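Enhancer read-out: after compound pinning and an initial kinetic agonist-mode read, an EC20 of TRH (10 nM final) was injected and fluo-8 calcium signal (Ex 480/Em 530) followed at 1 s/cycle for 100 cycles in TRHR-expressing cells.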
TRHR agonist: activates the human TRH receptor | AID 493084 | 360,000 compounds, 0.18% hits | P34981 | activation, % at 2 µM | TRHR cells, calcium flux fluo-8, FDSS agonist mode; further: 0% is about no effect
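Steps: seed TRHR cells overnight; add fluo-8 no-wash Ca dye, RT 30 min–1.5 h; record 10 s baseline; pin-transfer compounds; monitor fluorescence 1 cycle/s for the agonist window. Calcium increases flag candidate agonists.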
D1 antagonist: human D1 dopamine receptor antagonism | HEK293 TREx D1 cells, calcium flux, dopamine EC80; stronger effect = lower value | 360,000 compounds, 3.2% hits | AID 504652 | P21728 | activity change, negative = inhibition, % at 10 µM; in the data active means activity change below about -30%; further: on the % scale 0 is the no-effect control and ±100 the full control effect
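Allosteric or orthosteric antagonism assessed as attenuation of the calcium response to EC80 dopamine, added 180 s after compound, in induced HEK293 Trex D1 cells loaded with no-wash calcium dye.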
D1 PAM: human D1 dopamine receptor positive modulation; potentiation, % at 10 µM; 360,000 compounds, 0.036% hits; HEK293 TREx D1 cells, calcium flux, dopamine EC20 potentiation; AID 504651; P21728; in the data active means potentiation above about 30%; further: 0% is about no effect
D1 ag: activates the human D1 dopamine receptor | P21728 | HEK293 T-REx D1 cells, calcium flux, agonist mode | activation, % at 2 µM | 360,000 compounds, 1% hits; further: 0% is about no effect
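Agonism was scored from calcium flux recorded over 180 s (1 read/s) after pintool compound addition, following a 10-cycle baseline. Cells were inducible force-coupled HEK293 TREx D1, plated overnight at 30 C and loaded with no-wash calcium dye.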
The depositor's hits bear a star; . = not tested or not shown; ! = a repeat was not active. Unless noted, no stated cut-off is given here; in the data, active means activation above about 30%; inactive means the rest.

SMILES	TRHR PAM	TRHR agonist	D1 antagonist	D1 PAM	D1 ag
COCCCNC(=O)CSc1nc2cc(S(=O)(=O)N3CCCCC3)ccc2o1	5	1	1	0	6
CC(=O)c1ccc(S(=O)(=O)NC2CC(=O)N(c3ccc(C)c(C)c3)C2)cc1 (stereo unspecified)	-4	1	-31*	-2	28
C[C@@H](NC(=O)C1(c2ccccc2)CCN(C(=O)OC(C)(C)C)CC1)C(=O)N[C@@H](C(=O)O)c1ccccc1	7	-1	-52*	-3	1
CC(=O)Nc1ccc(Nc2cc(C)nc3c(-c4ccccc4)c(C)nn23)cc1	1	0	-30*	8	4
COc1cccc2c1C(=O)c1c(O)c3c(c(O)c1C2=O)C[C@](O)(C(C)=O)C[C@H]3O[C@@H]1C[C@@H](N)[C@@H](O)[C@@H](C)O1	-7	10	-35*	-4	3
COc1ccc(C(=O)COC(=O)CCN2C(=O)C3C4CC(C(Br)C4Br)C3C2=O)cc1 (stereo unspecified)	17	0	5	-4	1
COc1ccc(C(=O)N2CCC(C(=O)Nc3ccccc3Cl)CC2)cc1	3	0	-2	2	-1
Cc1noc(C(=O)N2CCN(c3ccc(F)cc3)CC2)c1Cl	5	0	-69*	-3	2
CCOC(=O)c1ccc(NC(=O)CN(c2ccc(C)cc2)S(=O)(=O)c2c(C)noc2C)cc1	0	3	-30	-1	11
CCc1c(C)sc(NC(=O)CN2CCN(C(=O)c3ccco3)CC2)c1C(=O)OC	-1	0	4	-8	59*
COc1ccc(/C(C)=N/NC(=O)CNC(=O)C(c2ccccc2)c2ccccc2)c(OC)c1	-6	0	-5	-7	1
CCCc1ccc(-c2cc(NC(=O)CSc3n[nH]c(N)n3)n(-c3ccccc3)n2)cc1	1	-1	1	4	33*
C[C@H](NC(=O)[C@H]1N2C(=O)c3ccccc3C2SC1(C)C)C(=O)N1CCC[C@H]1CO (stereo partly specified)	-7	0	7	-5	40*
CCOC(=O)c1nnn(CC(=O)NC(=O)Nc2ccc(F)cc2)c1C(=O)OCC	-19	-1	-9	-2	42*!
O=C(CSc1nnc(CNC(=O)c2ccc(F)cc2)o1)NCCc1ccccc1	-3	0	15	2	1
COc1ccc(N2CCN(CC(O)COCCOc3ccc(Br)cc3)CC2)cc1 (stereo unspecified)	16	2	-24	-10	29
O=S(=O)(c1ccc(SCCOc2cccc(Br)c2)nc1)N1CCCC1	-3	3	-15	2	18
CCNc1nc(Oc2ccc(=O)[nH]n2)nc(SC)n1	32*	0	2	5	2
CCOc1ccccc1CNS(=O)(=O)c1ccc2c(c1)C(C)(C)C(=O)N2C	1	0	-35*!	0	3
O=C(CSc1ccc(-c2ccc(Cl)cc2)nn1)N1CCCc2ccccc21	-6	2	-34*	-6	6
COc1ccc(S(=O)(=O)NCc2ccc3c(c2)OCO3)cc1C(=O)O	5	0	25	-1	-2
c1ccc(CN2CCN(C3=Nc4cccc5cccc3c45)CC2)cc1	0	5	7	1	3
CC(=O)Nc1ccccc1-c1nc2ccccc2n(C(C)C(=O)c2ccc(C)c(C)c2)c1=O (stereo unspecified)	-5	-1	-3	-1	51*
Cc1ccc(OCC(=O)NCCCNC(=O)c2cccnc2)cc1	-1	0	9	.	4
O=[N+]([O-])c1ccc(Sc2nc3ccccc3o2)c([N+](=O)[O-])c1	30*	-1	-23	-2	4
SMILES	TRHR PAM	TRHR agonist	D1 antagonist	D1 PAM	D1 ag
O=C(c1ccc(Cl)cc1)N1CCCCC1CCN1CCOCC1 (stereo unspecified)	-1	1	-5	5	-1
S=C(Nc1ccc(Cl)cc1)NC1CC2CCCC(C1)N2C1CC1 (stereo unspecified)	1	0	-41*	7	135*
O=C(CSc1nc2ncccc2[nH]1)NCCc1ccccc1	5	1	-39*	-7	0
Cc1ccc(CNC(=O)c2cc(=O)c3cc(C)ccc3o2)cc1	10	-1	2	-10	60*!
O=C(/C=C/c1ccco1)Oc1cc(Br)cc(/C=N/NC(=O)c2ccccc2O)c1	5	4	-35*	-10	12
N#Cc1nc(Cc2cccc3ccccc23)oc1NCCCn1ccnc1	4	0	7	-6	9
CCC(=O)N1CCc2cc(Br)cc(S(=O)(=O)CCC(=O)N3CCN(c4cc(C)ccc4C)CC3)c21	-2	0	4	3	0
O=C(CSc1ccc2c(c1)OCCO2)Nc1ncccc1O	5	0	1	-8	2
O=C(Nc1nccc(-c2cccs2)n1)c1ccccc1Cl	14	-1	-38*	-4	-2
COC(=O)c1cc2oc(C)cc2n1CC(=O)Nc1cc(Cl)ccc1OC	-5	0	21	2	1
CCCCCCC#Cc1cncc(C(=O)NNC(=O)Nc2cc(Cl)cc(Cl)c2)c1	-4	0	-7	-3	1
COc1ccc(S(=O)(=O)N2CCC(N3CCN(Cc4ccccc4)CC3)CC2)cc1	31*	0	-6	-1	-2
O=C(O)CNC(=O)c1ccccc1	-3	0	-34*	2	3
CN(CC(=O)Nc1ccc(F)c(F)c1F)C(=O)c1ccc(-n2cncn2)cc1	-1	0	-3	-2	3
CCC(C)N(CCNC(=O)c1ccc2c(c1)NC(=O)c1ccccc1S2)C1CCCCC1 (stereo unspecified)	-9	2	1	-2	30*
CC(C)CC(O)C(=O)Nc1cc(C(F)(F)F)ccc1Cl (stereo unspecified)	0	1	-8	3	1
COc1ccc(-c2nc3cc(C)ccn3c2NC(=O)c2ccc(F)cc2)cc1	3	0	-40*	-1	1
CC(NC(=O)c1ccc2c(c1)OCO2)c1ccccc1 (stereo unspecified)	20	0	-6	-7	4
Cc1cccn2c(Nc3ccccc3)c(-c3ccc(N4CCOCC4)cc3)nc12	6	0	-45*	-1	-1
CCC(C)NC(=O)C1CCN(C(=O)c2cc3sccc3n2Cc2ccc(Cl)cc2)CC1 (stereo unspecified)	-4	0	-40*	-5	8
COc1cccc(NC(=O)CN2C(=O)NC(C)(c3ccc(C)cc3)C2=O)c1 (stereo unspecified)	6	-3	-2	-9	34*
COc1ccccc1OC(C)C(=O)Nc1c(C(=O)c2ccc(Cl)cc2)oc2ccccc12 (stereo unspecified)	-2	0	-9	-1	3
COc1cccc(-n2c(COc3ccccc3C)nnc2SCC(=O)O)c1	3	-1	-32*	-4	0
CN1CCN(C2=Cc3ccc(Cl)cc3Sc3ccc(F)cc32)CC1	5	1	-91*	-28	9
CCN(CC)C(=O)C1=CC(c2ccc3c(c2)OCO3)=NS(=O)(=O)N1C	3	0	4	-1	4
